Assay outcomes: PubChem BioAssay, National Center for Advancing Translational Sciences (NCATS)
AMA1-RON2 inh – disrupts binding of P. falciparum AMA1 to RON2; AlphaScreen AMA1-biotinylated RON2 peptide binding; Potency, µM (highest dose often 58.2 µM), for the others: at the top dose activity change, negative = inhibition, usual class: inhibitors; 0.2% of 360,000 active; AID 720542;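 note: potency is the fitted concentration of half-maximal effect; 0% = vehicle wells and -100% = peptide control; nearly all actives have a fitted effect of over 45% in size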
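AMA1 (3D7) with his tag at 25 nM final met compounds first, then biotinylated RON2 peptide at 25 nM; detection used donor plus acceptor beads, 10 µg/mL apiece, read by AlphaScreen after 30 min at room temperature.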
AmpC inh no detg – AmpC beta-lactamase inhibition without detergent; P00811; AmpC nitrocefin hydrolysis, absorbance 480 nm, 0.0001% Triton; Potency, µM (highest dose often 57.1 µM), inactives show at the top dose activity change, negative = inhibition, most hits filed as inhibitors; 0.52% of 330,000 active;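 note: potency is the fitted concentration of half-maximal effect; plate controls were no compound for no effect and no enzyme for full effect; nearly all actives have a fitted effect of over 20% in size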
Target sequence (P00811 whole entry, looked up): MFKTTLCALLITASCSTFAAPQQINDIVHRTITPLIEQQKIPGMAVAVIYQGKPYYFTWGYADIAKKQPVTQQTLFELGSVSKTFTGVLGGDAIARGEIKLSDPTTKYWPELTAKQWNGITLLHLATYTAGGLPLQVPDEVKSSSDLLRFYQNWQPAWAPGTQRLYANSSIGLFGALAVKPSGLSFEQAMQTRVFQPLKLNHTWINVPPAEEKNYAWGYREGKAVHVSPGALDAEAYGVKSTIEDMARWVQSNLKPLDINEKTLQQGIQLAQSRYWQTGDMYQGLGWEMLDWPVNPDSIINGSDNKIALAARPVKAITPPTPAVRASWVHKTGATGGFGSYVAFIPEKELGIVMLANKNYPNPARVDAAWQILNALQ
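AmpC (5.3 nM in the dispensed reagent) in 20 mM phosphate pH 7.0 with 0.01% (detergent screen) or 0.0001% Triton X-100 was preincubated with compounds for 15 min at room temperature. Nitrocefin was then added from an 800 uM solution, and hydrolysis was followed at 480 nm.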
AmpC inh detg – blocks E. coli AmpC beta-lactamase in detergent assay. 0.041% of 370,000 active. Potency, µM (highest dose often 114 µM), for the others: top-dose activity change, negative = inhibition, actives largely listed as inhibitors. AID 485294. P00811. AmpC hydrolysis of nitrocefin, absorbance 480 nm, 0.01% Triton;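 note: potency is the fitted concentration of half-maximal effect; 0% = no-compound wells and -100% = no-enzyme wells; nearly all actives have a fitted effect of over 25% in size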
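20 mM phosphate pH 7.0 + 0.01% (detergent screen) or 0.0001% Triton X-100; 5.3 nM AmpC reagent; cpd preinc 15 min RT; nitrocefin (800 uM stock) to start; A480 q20 s × 4 min; Activity was normalised to no-enzyme and no-compound control wells.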
SARS PLpro yeast – SARS-CoV PLP inhibition in yeast. Potency, µM (highest dose often 32.9 µM), for inactives: at the highest dose activity, positive = growth rescue, hits mostly activators. 0.19% of 330,000 active. S. cerevisiae expressing SARS-CoV PLpro, growth rescue. AID 485353; calls by dose curve; note: potency is the fitted concentration of half-maximal effect; 0% is about no effect; nearly all actives have a fitted effect of over 55% in size
CHX counter – affects cycloheximide protein synthesis inhibition readout, counter-screen. 12% of 300,000 active. cell reporter, cycloheximide protein synthesis inhibition counterscreen. AID 2314. max response, %; in the data active = max response mostly above about 13%, no sharp cut-off; inactive = mostly below about 14%; note: read at 38.3 µM for the half of the compounds with a filed dose; 0% is about no effect
Shiga toxin inh – blocks Shiga toxin action in Vero cells | Vero cells, Shiga toxin protein synthesis inhibition reporter | inhibition, % at 38.7 µM | 9.2% of 290,000 active; in the data active = inhibition mostly above about 28%, no sharp cut-off; inactive = mostly below about 43%; note: 0% is about no effect
* = called active by the depositor; ? = inconclusive; · = not tested or not shown; [ ] = dose if it differs, or a comment. Shown is part of a subset that was picked to be rich in hits. Unless noted, calls come from the whole dose curve; as a rule, active = well fitted curve in the direction sought with a large enough effect; inconclusive = small, poorly fitted or top-dose-only effect, or another doubt; inactive = no such curve, though single readings can be large; an effect the other way counts as inactive or inconclusive.

SMILES	AMA1-RON2 inh	AmpC inh no detg	AmpC inh detg	SARS PLpro yeast	CHX counter	Shiga toxin inh
CC(=O)N1N=C(c2ccc(Cl)cc2)OC12CCCC2	0.8%	-10.0%	8.5%	0.1%	-3.3	-11.3
COc1ccc(C(=O)Nc2ccccc2C(=O)Nc2cccnc2)cc1	5.4%	-17.2%	6.5%	-6.0%	13.6	48.9*
CCOC(=O)c1ccc(NC(=O)NCCN2CCCCC2)cc1	-7.1%	-33.1%	?	3.0%	9.3*	-1.1
COc1ccc(C(=O)NCC(=O)c2ccccc2)cc1	-4.2%	-14.8%	?	2.4%	36.4*	·
CC(NC(=O)CCSCc1ccccc1F)c1ccccc1 (stereo not drawn)	10.8%	1.3%	8.0%	2.0%	57.6*	64.6*
CS(=O)(=O)N(CCC#N)Cc1ccc(C=O)o1	-2.4%	1.5%	3.3%	3.9%	-2.1	34.5
O=C(NCCC1=CCCCC1)C1CCN(C(=O)c2ccc(Cl)cc2)CC1	21.6%	111.6%	-2.5%	2.2%	30.6*	66.5*
CN(C)/C=C1\N=C(c2ccc(Cl)cc2Cl)OC1=O	-4.6%	-11.9%	-5.0%	1.6%	20.8*	19.9
NS(=O)(=O)c1cccc(NS(=O)(=O)c2ccc(/C=C/C(=O)OCC(=O)c3ccccc3)cc2)c1	-0.9%	3.55µM*	-13.5%	0.3%	-2.3	7.5
COC(=O)c1c(C#N)c(N)nc2c1CCCC2	4.2%	-2.9%	-2.1%	-1.3%	-1.9	-43.7
Cc1ccc(Cl)cc1-n1c(O)c(C=NCCCN2CCOCC2)c(=O)[nH]c1=O	30.0%	-25.1%	?	-5.6%	-5.4	-9.1
CCN(CC)CCOC(c1ccccc1)c1ccc(C)cc1 (stereo not drawn)	-3.2%	26.3%	3.7%	6.5%	-1.6	0.9
CCn1cc(C(=O)NC2CCCCC2)c(=O)c2cc(S(=O)(=O)N(C)C)ccc21	-1.3%	-1.1%	-6.8%	5.7%	5.8	-2.1
Cc1ccc(NC(=O)COC(=O)CSC(=S)N2CCOCC2)cc1C	-3.1%	8.9%	4.7%	1.5%	-4.7	-8.1
COc1ccc(-c2csc(N(CCCN(C)C)C(=O)c3cccs3)n2)cc1	-19.3%	43.1%	-15.2%	-2.1%	-1.6	25.6
Cc1cccc(Nc2nc(-c3ccc(O)c(O)c3)cs2)n1	-14.9%	-20.6%	-3.1%	-6.3%	42.1*	85.1*
Cc1ccc(NC(=O)NC(=O)COC(=O)c2ccc(O)cc2O)c(C)c1	-2.3%	·	·	·	·	·
CCCCC(=O)N/N=C/c1c(O)n(C2CC2)c(=S)[nH]c1=O	0.6%	30.1%[2.29 µM]	-7.3%	2.7%	-2.6	7.0
CCN(CC)C(=O)CSC(=Nc1ccccc1F)NC#N	13.9%	-32.4%	?	0.9%	21.7*	73.2*
O=C(NCc1ccco1)c1ccc2[nH]c(=O)c(=O)[nH]c2c1	-11.4%	-20.8%	0.3%	11.4%	-3.9	-5.3
Fc1ccccc1C1CC(c2ccco2)=Nc2ccccc2S1 (stereo not drawn)	-6.8%	-23.0%	11.2%	-5.1%	49.4*	103.8*
Cc1cc(C)nc(Nc2ccc(C)c([N+](=O)[O-])c2)n1	-7.2%	-14.8%	1.1%	-1.0%	17.1*	53.9*
C=CCn1c(C)cc(C(=O)CSc2ccc(NC(C)=O)cc2)c1C	13.5%	-1.9%	5.6%	0.0%	43.3*	114.2*
Nc1ccccc1N1C(=O)c2cccc3cccc(c23)C1=O	1.8%	·	·	·	·	·
Cc1cc(C)cc(N2CC(C(=O)O)CC2=O)c1 (stereo not drawn)	-3.9%	-18.9%	?	5.1%	0.6	22.6
SMILES	AMA1-RON2 inh	AmpC inh no detg	AmpC inh detg	SARS PLpro yeast	CHX counter	Shiga toxin inh
COc1ccc(NCC(=O)N/N=C/C=C/c2ccccc2[N+](=O)[O-])cc1	5.8%	-39.8%[11.4 µM]	-19.1%	-2.2%	-2.8	5.7
O=C(COC(=O)c1ccccn1)Nc1nc(-c2cccc([N+](=O)[O-])c2)cs1	32.8%	-49.4%	6.4%	-0.5%	18.1*	28.9
CCOCCn1ccc2c(OCC(=O)Nc3ccc(C(N)=O)cc3)cccc2c1=O	·	·	2.8%	·	·	·
CC1CCCN(C(=O)Nc2ccc(Br)cc2Cl)C1 (stereo not drawn)	-1.7%	1.5%	-8.0%	0.9%	44.7*	96.2*
CCOc1ccccc1CNC(=O)c1ccc2nc(Cc3ccc(OC)cc3)oc2c1	·	·	-6.8%	·	·	·
COCCNC(=O)c1ccc2c(c1)nc(C)n2-c1cccc(F)c1	3.6%	-2.2%	-12.1%	3.0%	-4.1	-14.6
COc1ccccc1CCC(=O)Nc1nc2ccccc2[nH]1	-6.1%	-26.5%	?	2.9%	40.4*	69.4*
CCN(c1ccccc1)S(=O)(=O)c1cc(C(=O)OC(C)C(=O)Nc2ccc3c(c2)OCCO3)ccc1C (stereo not drawn)	19.2%	-31.0%	-2.0%	-1.6%	-0.6	-12.6
CC(=O)c1cn(CCOc2ccc(F)cc2)c2ccccc12	2.7%	4.0%	?	-1.2%	12.3*	·
CC(/C=N/NC(=O)Cc1cccn1C)=C\c1ccccc1	7.2%	-34.6%	-8.3%	9.8%	19.9*	74.1*
CC(C)C[C@@H](CO)N1CCN(Cc2ccc(Br)cc2)CCC1=O	-8.2%	153.6%	-13.9%	2.6%	1.0	-7.5
O=C1C(=C2SCCCS2)CC/C1=C\c1ccc(F)cc1	-3.2%	-16.2%	-3.8%	-11.7%	31.0*	78.6*
O=C(COc1ccccc1)Nc1cccc2nsnc12	20.1%	-1.6%	-7.1%	0.9%	65.7*	35.4
COC(=O)c1ccc(CNC(=O)CCc2c[nH]c3ccccc23)cc1	-7.9%	-5.8%	?	0.7%	-2.5	3.7
O=C(Nc1ccc(Br)cc1)N1CCCCCC1	-11.5%	-26.9%	?	?	55.0*	97.9*
O=C(O)c1cccc(NC(=O)c2cn(-c3ccccc3)nc2-c2cc3ccccc3o2)c1	-11.6%	-14.2%	6.4%	18.5%	-1.8	-5.1
Cc1ccn2cc(-c3ccc(O)c(O)c3)nc2c1	2.51µM*	-14.7%	-1.1%	-0.4%	-9.0	-14.9
O=C(O)COCc1nc2ccccc2s1	-12.5%	0.0%	4.3%	0.0%	-3.0	-6.5
COc1ccc(OCC(=O)NNC(=O)C(=O)Nc2ccc(C)cc2)cc1	13.2%	19.7%	0.7%	0.2%	23.5*	14.4
COC(=O)c1ccc(C2C(C(=O)c3cc4ccccc4o3)=C(O)C(=O)N2CCN2CCOCC2)cc1 (stereo not drawn)	-2.6%	-11.5%	-1.5%	1.2%	-2.0	1.5
O=C(NCc1cccnc1)Nc1cccc(Cl)c1	12.5%	-20.6%	-7.6%	3.6%	1.2	3.8
CC(=O)N1c2ccccc2C(=O)C1N1CCN(c2cccc(C)c2C)CC1 (stereo not drawn)	·	·	-0.6%	·	·	·
COc1ccccc1NC(=O)C(O)C(O)C(=O)Nc1ccccc1OC (stereo not drawn)	-10.7%	-16.5%	?	-0.3%	-0.7	10.2
O=C(N/N=C/c1c(O)n(CCc2ccccc2)c(=O)[nH]c1=O)c1ccccc1	38.2%	-41.1%	-4.0%	-2.0%	29.6*	30.9*
